PubChem BioAssay (NCATS)
Inconclusive results are not listed. Unmarked numbers belong to inactive results. Active and inactive are the calls of the source. The call rests on the fitted dose curve; in most records, active means well fitted cell-killing curve with a large enough effect; inconclusive means small, poorly fitted or top-dose-only effect, or effect the other way; inactive means flat fitted curve, though single readings scatter.
On the % scale 0 is the no-effect control and ±100 the full control effect; potency means the concentration at half of the fitted maximal effect.

Test: MultiTox-Fluor Cytotoxicity Assay - LYMP1-002 - Live Cells (AID 955)
Settings: LYMP1-002 lymphoblastoid live-cell protease fluorescence viability; series mostly up to 46.1 µM; viability change, negative = cytotoxic: at the top concentration
Excerpt: NIH Chemical Genomics Center [NCGC]
NIH Molecular Libraries Screening Centers Network [MLSCN]
National Institutes of Environmental Health Sciences [NIEHS]
National Toxicology Program [NTP]
We have developed a 1536-well cell-based assay for quantitative high throughput screening (qHTS) against a number of cell lines to determine in vitro cytotoxicity of small molecules. This particular assay uses a human lymphoblastoid cell line (LYMP1-002) purchased from Coriell Institute.
NCGC Assay Protocol Summary:
The MultiTox-Fluor Cytotoxicity Assay (Promega) is a homogeneous method to simultaneously measure the relative number of live and dead cells in culture by detecting changes in cell membrane integrity. There are two fluorogenic peptide substrates in the assay reagent. Viable cells are determined when the cell-permeant substrate (GF-AFC) enters the cell and is cleaved by protease from live cells resulting in liberated fluorophore. This live-cell protease activity restricted to viable cells is proportional to cell number. The dead cells are determined by using fluorogenic cell-impermeant peptide substrate (bis-AAF-R110) which cleaved by dead cell proteases leaking from damaged cell membrane.
Using the MultiTox-Fluor Cytotoxicity Assay, the relative number of live cells was measured in the lymphoblastoid cell line with complete culture medium following compound treatment for 16 hours. The assay was performed in opaque black Kalypsys 1536-well plates. In the screen, tetraoctylammonium bromide was used as positive control. Library compounds were measured for their ability to cause acute toxicity in the cell line, as reflected by a decrease in live cell protease activity, in a concentration-dependent manner. […] AC50 values were determined from concentration-response data modeled with the standard Hill equation.
qHTS protocol for MultiTox-Fluor Cytotoxicity assay
[Step] [Parameter] [Value] [Description]
1. Reagent; 5 uL; 2500 lymphoblastoid cells/well
2. Time; 5 hr; 37 C incubation
4. Controls; 23 nL; Tetraoctylammonium bromide 6.4pM to 92 uM
5. Time; 16 hr; 37 C incubation
6. Reagent; 5 uL; MuliTox-Fluor Assay reagent
7. Time; 60 min; Room Temperature
8. Detection; live-cell fluorescence (Ex/Em=405/510); EnVision plate reader
Keywords: cell viability, cytotoxicity, lymphoblastoid cell line, fluorescence, NTPHTS, NTPHTS_NCGC, NIEHS, EPA, DSSTox, MLSMR, MLSCN, NIH Roadmap, qHTS, NCGC
With COP(=O)(OC)O/C(=C\Cl)c1cc(Cl)c(Cl)cc1Cl the “viability change, negative = cytotoxic” value was -4.6%.
In the case of ClC1=C(Cl)C2(Cl)C3C(Cl)C(Cl)CC3C1(Cl)C2(Cl)Cl (stereo unspecified), the “viability change, negative = cytotoxic” value is reported as -13.9%.
In the case of OC(c1ccc(Cl)cc1)(c1ccc(Cl)cc1)C(Cl)(Cl)Cl, the “viability change, negative = cytotoxic” value is reported as 4.68%.
With CCCCCCCCn1sccc1=O the Potency was 7.94 µM (active).
For [CH3][Hg][Cl], the Potency was 12.6 µM (active).
In the case of N#CC(Cl)Cl, the “viability change, negative = cytotoxic” value is reported as -7.02%.
In the case of c1ccc2cc3c(cc2c1)-c1cccc2cccc-3c12, the “viability change, negative = cytotoxic” value is reported as 20.5%.
With C[C@@H]1CC[C@@]2(OC1)O[C@H]1[C@@H](O)[C@H]3[C@@H]4CC[C@H]5C[C@@H](O[C@@H]6O[C@H](CO)[C@H](O[C@@H]7O[C@H](CO)[C@@H](O)[C@H](O[C@@H]8OC[C@@H](O)[C@H](O)[C@H]8O)[C@H]7O[C@@H]7O[C@H](CO)[C@@H](O)[C@H](O[C@@H]8O[C@H](CO)[C@@H](O)[C@H](O)[C@H]8O)[C@H]7O)[C@H](O)[C@H]6O)[C@H](O)C[C@]5(C)[C@H]4CC[C@]3(C)[C@H]1[C@@H]2C the Potency was 3.98 µM (active).
With Clc1ccc(C(c2ccc(Cl)cc2)C(Cl)Cl)cc1 the “viability change, negative = cytotoxic” value was -14.5%.
With O=C(O)C1C(C(=O)O)C2(Cl)C(Cl)=C(Cl)C1(Cl)C2(Cl)Cl (stereo unspecified) the “viability change, negative = cytotoxic” value was 4.78%.
In the case of C#CCO, the “viability change, negative = cytotoxic” value is reported as 1.7%.
With CC(=O)[O-].CC(=O)[O-].O.O.[Cd+2] the “viability change, negative = cytotoxic” value was -19.9%.
In the case of [Cd+2].[Cl-].[Cl-], the “viability change, negative = cytotoxic” value is reported as -27.8%.
For C=CC(=O)OCC(CO)(COC(=O)C=C)COC(=O)C=C, the Potency was 3.98 µM (active).
In the case of O=C1C2(Cl)C3(Cl)C4(Cl)C(Cl)(Cl)C5(Cl)C3(Cl)C1(Cl)C5(Cl)C24Cl (stereo unspecified), the Potency is reported as 31.6 µM (active).
For C(=NC1CCCCC1)=NC1CCCCC1, the “viability change, negative = cytotoxic” value was 7.04%.
With c1cc(OCC2CO2)cc(OCC2CO2)c1 (stereo unspecified) the Potency was 31.6 µM (active).
In the case of Oc1c(Br)c(Br)c(Br)c(Br)c1Br, the “viability change, negative = cytotoxic” value is reported as 8.56%.
With FC(F)(F)c1ccc(Cl)cc1 the “viability change, negative = cytotoxic” value was 0.0435%.
For Nc1ccccc1C(=O)OCCc1ccccc1, the “viability change, negative = cytotoxic” value was -5.46%.
In the case of O=Nc1ccc(Nc2ccccc2)cc1, the Potency is reported as 6.31 µM (active).
For O=[N+]([O-])C(Br)Br, the “viability change, negative = cytotoxic” value was 2.66%.
For O=C(CCl)c1ccccc1, the Potency was 31.6 µM (active).
With CN(C)c1ccc(N=O)cc1 the Potency was 5.01 µM (active).
With N#CSCSC#N the Potency was 15.8 µM (active).
With O=[N+]([O-])c1cc(C(F)(F)F)cc([N+](=O)[O-])c1Cl the “viability change, negative = cytotoxic” value was -8.38%.
